The campaign covered roughly 390,000 compounds. About 17,000 (4.4%) were called active. Where a call stands in place of a potency, no number is given. Inconclusive results (about 8%) are left out. Many of the other results were omitted from the sample, so actives are more common in it than they were. Values without a mark were called inactive. The call rests on the fitted dose curve; in most records, active means well fitted inhibition curve with a large enough effect; inconclusive means small, poorly fitted or top-dose-only effect; inactive means no such curve, though single readings can be large or run the other way.
Potency means the concentration at half of the fitted maximal effect.

The test deals with Lysine-specific demethylase 4A (Homo sapiens) (UniProt O75164). Nature of the test: qHTS Assay for Inhibitors of JMJD2A-Tudor Domain. Further: nearly all actives have a fitted effect of over 50% in size. To be noted: AlphaScreen JMJD2A-Tudor / H3K4me3 peptide binding; series mostly up to 114 µM. A general note: qHTS replaces the single test concentration by a dilution series.
Lysine-specific demethylase 4A (Homo sapiens), sequence (O75164 whole entry, looked up, the tested form may be a part): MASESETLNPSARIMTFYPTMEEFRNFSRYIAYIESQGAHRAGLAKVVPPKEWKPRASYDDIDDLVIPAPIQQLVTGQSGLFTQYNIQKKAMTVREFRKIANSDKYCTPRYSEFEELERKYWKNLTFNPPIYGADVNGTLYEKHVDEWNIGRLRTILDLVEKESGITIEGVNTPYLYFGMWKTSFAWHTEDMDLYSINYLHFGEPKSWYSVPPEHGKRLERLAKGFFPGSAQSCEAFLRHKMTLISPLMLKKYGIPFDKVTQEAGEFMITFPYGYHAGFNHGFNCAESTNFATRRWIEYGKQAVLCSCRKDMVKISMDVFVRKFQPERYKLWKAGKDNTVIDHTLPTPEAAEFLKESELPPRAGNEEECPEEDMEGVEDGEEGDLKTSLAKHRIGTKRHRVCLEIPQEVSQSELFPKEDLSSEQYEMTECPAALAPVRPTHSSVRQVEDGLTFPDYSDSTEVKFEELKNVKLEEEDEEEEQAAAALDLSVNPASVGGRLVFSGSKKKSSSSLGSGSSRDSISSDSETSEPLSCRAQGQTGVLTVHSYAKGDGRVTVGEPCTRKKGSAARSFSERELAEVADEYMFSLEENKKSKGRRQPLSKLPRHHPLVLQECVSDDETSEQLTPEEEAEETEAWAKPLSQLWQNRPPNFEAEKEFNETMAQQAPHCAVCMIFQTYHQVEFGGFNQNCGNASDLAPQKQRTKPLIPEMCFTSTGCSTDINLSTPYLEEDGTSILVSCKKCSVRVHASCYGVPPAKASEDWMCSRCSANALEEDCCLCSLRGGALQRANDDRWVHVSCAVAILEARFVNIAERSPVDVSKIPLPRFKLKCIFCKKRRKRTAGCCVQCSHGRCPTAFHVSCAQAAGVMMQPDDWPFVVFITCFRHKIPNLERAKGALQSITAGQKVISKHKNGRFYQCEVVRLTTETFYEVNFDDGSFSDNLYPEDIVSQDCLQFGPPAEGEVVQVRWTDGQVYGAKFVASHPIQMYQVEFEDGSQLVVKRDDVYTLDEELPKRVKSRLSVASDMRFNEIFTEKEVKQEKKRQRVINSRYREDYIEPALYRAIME
For the compound `CCOc1ccc(OCC)c(Nc2nc3ccccc3n3nnnc23)c1`, the Potency result is “inactive”.

On to `O=C(NCCc1ccc(Cl)cc1)c1cccc(N2CCCC2=O)c1`, for which the Potency result is “inactive”.

On to `COc1ccc(CC(=O)N2CC(=O)Nc3ccc(Br)cc3C2c2ccc(F)cc2)cc1OC` (stereo unspecified), for which the Potency entry was “inactive”.

Consider `Cc1ccc(Cl)cc1NC(=O)CSc1nc2ccccc2nc1Cc1ccccc1`, for which the Potency result is “inactive”.

As to `COc1ccc(N=Nc2c(-c3ccc(OC)cc3)[nH]oc2=O)cc1`, the Potency result was “inactive”.

On to `CC(c1ccco1)N(C(=O)Nc1ccccc1)C1CCCCC1` (stereo unspecified), for which the Potency result is “inactive”.

For `CC1(C)Cc2c(sc(NC(=O)C(=O)N3CCOCC3)c2C#N)CO1`, the Potency was 14.1 µM (active).

Regarding `CC(C)(C)NS(=O)(=O)c1ccc(NC(=O)NC2CCCCC2)cc1`, the Potency result is “inactive”.

`CN=C1S/C(=C\c2c(OC)cc(OC)cc2OC)C(=O)N1C`: the Potency entry was “inactive”.

For `COC(=O)/C=C\C(=O)Nc1cccc([N+](=O)[O-])c1`, the Potency is 17.8 µM (active).

For `CCCc1cc(=O)n2[nH]c(NCc3ccc(CC)cc3)nc2n1`, the Potency entry was “inactive”.

`CC1CC(C)CN(c2oc(-c3ccc(OCc4ccc(Cl)cc4)cc3)nc2C#N)C1` (stereo unspecified): the Potency result is “inactive”.

Regarding `Cc1cc(C)n(-c2nc(C(F)(F)F)nc3ccccc23)n1`, the Potency result is “inactive”.

As to `Cc1ccccc1Nc1nc(N)nc(CN2CCN(c3ccccn3)CC2)n1`, the Potency was 56.2 µM (active).

As for `CCOc1ccc(CCNC(=O)c2cc3c(=O)n(C)c4ccccc4c3n2C)cc1`, the Potency entry is “inactive”.

As for `Cc1ccc(S(=O)(=O)NCC(=O)N2CCN(c3ccccn3)CC2)cc1`, the Potency entry is “inactive”.

As for `O=c1cc(CCl)nc2scc(-c3ccccc3)n12`, the Potency result was “inactive”.

With `O=S(=O)(c1cccc(C(F)(F)F)c1)N1CCN(c2nc(-c3cccs3)nc3ccccc23)CC1`, the Potency entry was “inactive”.

On to `Cc1ccc2c(=O)c(C(=O)c3ccc(Cl)cc3)cn(CC(=O)NC3CCCCC3)c2n1`, for which the Potency result was “inactive”.

For `Cc1onc(-c2ccc(F)cc2F)c1C(=O)Nc1cccc(C(F)(F)F)c1`, the Potency entry is “inactive”.

On to `CCOc1cc2[nH]c(=O)n(Cc3ccc(C(=O)NCCCN4CCCC4=O)cc3)c(=O)c2cc1OCC`, for which the Potency entry is “inactive”.

For `C/C(=N\Nc1cccc(C(=O)O)c1)c1ccc2c(c1)Nc1ccccc1S2`, the Potency is 56.2 µM (active).

In the case of `Cc1ccc(-n2ncc3c(=O)n(Cc4cccc(C(F)(F)F)c4)cnc32)cc1C`, the Potency entry is “inactive”.

As for `CCN(CC)c1ccc(NC(=O)CN2CCN(CC(=O)Nc3ccc(Cl)cc3)CC2)cc1`, the Potency was 44.7 µM (active).

As for `COc1cc(C(=O)N(Cc2ccc(N(C)C)cc2)C2CCS(=O)(=O)C2)cc(OC)c1OC` (stereo unspecified), the activity change, negative = inhibition is -6.11% [at 11.4 µM].

Consider `O=C(CNc1ccc(F)cc1F)NC(=O)NCc1ccco1`, for which the Potency entry is “inactive”.

Turning to `CCC(C)(C)n1nnnc1C(c1ccc(OC)c(OC)c1)N1CCN(C(=O)c2ccco2)CC1` (stereo unspecified), the Potency was 79.4 µM (active).

In the case of `COc1ccc(-c2nc3scc(CCNS(=O)(=O)c4cc(F)ccc4OC)n3n2)cc1OC`, the Potency entry was “inactive”.

For `C=CCNC(=O)c1ccc2nc(-c3ccco3)c(-c3ccco3)nc2c1`, the activity change, negative = inhibition was -28.5% [at 57.1 µM].

On to `OC(COc1ccc(CN2CCSCC2)cc1)CN1CCCCC1` (stereo unspecified), for which the Potency entry is “inactive”.

`COc1ccc(N2CCN(C(=O)CSc3nnc4ncccn34)CC2)cc1`: the Potency result is “inactive”.

`C=C(C)C(=O)Nc1cccc(C2=NOC3(C2)C[C@H](C(N)=O)N(C(=O)C(c2ccccc2)c2ccccc2)C3)c1` (stereo partly specified): the Potency was 11.2 µM (active).

As for `CCOC(=O)c1c(SCC(=O)Nc2cccc(C)c2C)nc(=O)[nH]c1C`, the Potency entry was “inactive”.

Take `COc1cccc(CNS(=O)(=O)c2ccc3c(c2)CC(C)N3C(=O)C2CCC2)c1` (stereo unspecified): the Potency result was “inactive”.

Take `C=CCn1c(COc2cccc3cccnc23)nnc1SCC(=O)OC`: the Potency entry was “inactive”.

For `COc1ccc(CC(=O)Nc2nc3n(n2)C(c2ccccc2)CC(=O)N3)cc1OC` (stereo unspecified), the Potency result was “inactive”.

As to `OCCn1c(-c2ccccc2)csc1=Nc1ccccc1`, the Potency was 56.2 µM (active).

Take `Cc1ccc(C)c(OCC(=O)Nc2sc3c(c2C#N)CCCC3)c1C`: the Potency entry was “inactive”.

In the case of `COc1ccc(-c2nnc(SCC(=O)c3ccco3)n2-c2ccccc2)cc1`, the Potency is 56.2 µM (active).

Consider `COc1cc(Cl)ccc1Nc1ncc(C(=O)N2CCN(c3ccccc3OC)CC2)c2ccccc12`, for which the Potency entry is “inactive”.

`O=C1/C(=C/c2ccc(F)cc2)SC(=S)N1CCCC(=O)N1CCCCC1CCO` (stereo unspecified): the Potency was 44.7 µM (active).

With `Cc1ccc(S(=O)(=O)N(Cc2nc(-c3ccc(Cl)cc3)no2)C2CCCCC2)cc1`, the Potency entry was “inactive”.

`COc1cccc(NC(=O)c2nn(C34CC5CC(CC(C5)C3)C4)cc2[N+](=O)[O-])c1`: the Potency entry was “inactive”.

In the case of `Cc1cc(=O)oc2cc(OCC(=O)N3CCN(c4ccc(F)cc4)CC3)c(Cl)cc12`, the Potency result is “inactive”.

In the case of `Cc1n[nH]c(=S)n1/N=C/c1ccc(Br)o1`, the Potency was 7.94 µM (active).

As for `COCCCNC(=O)c1ccc(CNS(=O)(=O)c2ccc(NC(C)=O)cc2)cc1`, the Potency is 50.1 µM (active).

Consider `COc1ccc(-c2noc(CSc3nnc(-c4ccccc4)n3-c3ccc(F)cc3)n2)c(OC)c1`, for which the Potency entry was “inactive”.

Turning to `Cc1ccc(CCNC(=O)c2ccc(CNS(=O)(=O)c3ccc(C)cc3)cc2)cc1`, the Potency result was “inactive”.

Turning to `CN1C(=O)/C(=C/c2ccco2)SC1=Nc1cccc(C(=O)O)c1`, the Potency was 79.4 µM (active).

On to `CSc1ccccc1NC(=O)CCS(=O)(=O)c1nc(-c2cccs2)cc(C(F)(F)F)n1`, for which the Potency is 22.4 µM (active).

With `O=C(CSc1cccc2cccnc12)N/N=C/c1cccnc1`, the Potency entry is “inactive”.

Take `O=C(COc1ccccc1F)Nc1ccc(C(=O)OCc2cc(=O)n3nc(C4CC4)sc3n2)cc1`: the Potency result is “inactive”.

For `COc1cc2c(cc1OC)C(COc1ccc(F)cc1)N(C(=O)c1ccccc1F)CC2` (stereo unspecified), the Potency result is “inactive”.

`Oc1ccc(-c2nc3ccc(Cl)cn3c2Nc2ccc3c(c2)OCO3)cc1`: the Potency result was “inactive”.

In the case of `COc1ccc(C2/C(=C(/O)c3ccc(OC(C)C)cc3)C(=O)C(=O)N2CCCN2CCOCC2)cc1` (stereo unspecified), the Potency result is “inactive”.

Take `Cc1cccc(-n2cnc(C(=O)NNC(=S)Nc3ccccc3)c2)n1`: the Potency is 35.5 µM (active).

Take `CCc1ccc(NC(=O)CCS(=O)(=O)c2cc3c(cc2Cl)NC(=O)CO3)cc1`: the Potency result was “inactive”.

`Cc1ccc(Cl)c(NC(=O)CN(C)CC(=O)Nc2ccc(F)c(F)c2F)c1Cl`: the Potency was 70.8 µM (active).

Consider `CCOC(=O)C1CCC(CN(Cc2ccc(OC)cc2)S(=O)(=O)c2ccc(F)c(C(=O)Nc3cc(C)ccc3C)c2)CC1` (stereo unspecified), for which the Potency result was “inactive”.

Regarding `CCCNC(=O)c1ccc2c(c1)ncn2-c1ccc(C)cc1C`, the Potency entry was “inactive”.

On to `COc1cc(OC)cc(C(=O)Nc2cc3nn(-c4ccccc4)nc3cc2Cl)c1`, for which the Potency result is “inactive”.

For the compound `O=[N+]([O-])c1ccc(N2CCN(c3ccc(O)cc3)CC2)c(Cl)c1`, the Potency is 44.7 µM (active).

With `O=C(O)c1cccc(N=NN2CCCCCC2)c1`, the Potency result was “inactive”.

Turning to `O=C(NCc1ccccc1Cl)c1cccn1-c1nnc(N2CCCCC2)s1`, the Potency result is “inactive”.

As to `O=C(CN1CCN(Cc2ccccc2)CC1)Nc1ccc(F)c(F)c1`, the Potency is 6.31 µM (active).

For the compound `CCCCOCCCNC(=O)c1ccccc1OCC`, the Potency result is “inactive”.

Regarding `Cc1ccc(Cl)cc1NC(=O)CSc1nccn1C`, the Potency entry is “inactive”.

Regarding `CCOc1ccc(CNC(=O)c2cccc(Nc3nc4ccccc4n4nnnc34)c2)cc1OC`, the Potency entry was “inactive”.

`Cc1cc(C)cc(NC(=O)CSc2nc(=O)n(CCN3CCOCC3)c3c2CCC3)c1`: the Potency result is “inactive”.

`COc1ccccc1N1CCN(C2C(=O)c3ccccc3N2C(C)=O)CC1` (stereo unspecified): the Potency entry was “inactive”.

Regarding `Cn1c2ccccc2c(=O)c2c(=O)n(Cc3ccco3)c(COc3ccccc3)nc21`, the Potency is 44.7 µM (active).

Take `COc1ccc(CCNC(=O)COC(=O)C2CC2C)cc1` (stereo unspecified): the Potency entry is “inactive”.

`C[n+]1ccccc1C1CCCC/C1=N\Nc1ccc([N+](=O)[O-])cc1[N+](=O)[O-]` (stereo unspecified): the Potency entry is “inactive”.

For `CCOC(=O)C(NC(C)=O)C(=O)Nc1ccc(OC)cc1` (stereo unspecified), the Potency result was “inactive”.

For the compound `CCCC(=O)Nc1cc(C(=O)NCc2ccc(OC)cc2)ccc1S(=O)(=O)c1ccc(Cl)cc1`, the Potency result was “inactive”.

Regarding `Cc1ccc(C)c(Cn2c(=O)n(CCC(=O)NCc3ccc4c(c3)OCO4)c(=O)c3sccc32)c1`, the Potency entry is “inactive”.

As to `Cc1ccc(N(CC(=O)NCC(C)c2ccccc2)S(=O)(=O)N(C)C)cc1` (stereo unspecified), the Potency result was “inactive”.

Consider `COC(=O)c1ccccc1NC(=O)c1ccc(COc2ccccc2Cl)o1`, for which the Potency result is “inactive”.

On to `S=c1[nH]nc(-c2ccco2)n1/N=C/c1ccc(Br)s1`, for which the Potency is 28.2 µM (active).

As for `CC(=O)c1ccc(NC(=O)Cn2c(=O)oc3ccccc32)cc1`, the Potency result is “inactive”.

As to `CC[C@H](C)[C@@H](C(=O)N1CCNCC1)n1cc([C@@H](N)Cc2ccc(O)cc2)nn1`, the Potency entry is “inactive”.

Turning to `CCOc1cc2[nH]c(=S)n(CCN3CCCCC3C)c(=O)c2cc1OCC` (stereo unspecified), the Potency entry was “inactive”.

Consider `CCN1CCN(C(c2ccc(C)cc2)c2c(O)cc(C)n(Cc3ccco3)c2=O)CC1` (stereo unspecified), for which the Potency entry was “inactive”.

Regarding `Cc1ccc(CNC(=O)CCc2c(C)nc3c(c(C)nn3-c3ccccc3)c2C)cc1`, the Potency result was “inactive”.

`COc1ccc(C)cc1N(CC(=O)N1CCC(C)CC1)S(=O)(=O)c1ccc(C)cc1`: the Potency entry is “inactive”.

On to `COc1ccc(Cl)cc1NC(=O)CN(C)C(=O)c1ccc2n[nH]nc2c1`, for which the Potency entry is “inactive”.

As to `O=C(CCc1ccccc1)NCc1ccc2c(c1)CCN2C(=O)c1ccccc1`, the Potency result is “inactive”.

On to `Cc1cc(-c2ccccc2)n2nc(-c3ccccc3)cc2n1`, for which the Potency entry was “inactive”.

Consider `Cc1c(Cl)cccc1NC(=O)C1CCCN(c2ncnc3onc(C)c23)C1` (stereo unspecified), for which the Potency entry was “inactive”.

Take `O=C(CCc1n[nH]c(=O)[nH]c1=O)N/N=C/c1ccc(Br)o1`: the Potency result is “inactive”.

For the compound `CC(C)N1CCc2c(sc(NC(=O)Cc3ccccc3)c2C#N)C1`, the Potency result is “inactive”.

In the case of `CCOc1ccc(-n2nc3ccc(NC(=O)c4ccc(OC)c(Cl)c4)cc3n2)cc1`, the Potency entry is “inactive”.

`CCOC(=O)c1[nH]c(C)c(CCC(=O)N2CCN(c3ccccc3)CC2)c1C`: the Potency entry was “inactive”.

For the compound `O=C(Oc1ccc(-c2nc(-c3ccccn3)no2)cc1)c1ccccc1`, the Potency entry was “inactive”.

For the compound `CCC(=O)Nc1nc(C)c(C(=O)Nc2cccc(Cl)c2)s1`, the Potency entry was “inactive”.

Regarding `COc1cc(/C=C2/C(=O)NN(c3cccc(Cl)c3)C2=O)cc(Br)c1O`, the Potency was 44.7 µM (active).
